Shown is part of a subset that was picked to be rich in hits.
FECH inh – human FECH heme synthesis enzyme inhibition. P22830. purified FECH, Ni-mesoporphyrin absorbance 550 nm. calls only at 10 µM (by protocol). 3.3% of 20,000 active. AID 1671448;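 active = enzyme reaction rate more than 3 SD below the solvent-only control wells on the same plate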;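 note: lower slope than DMSO wells means FECH inhibition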
Target sequence (P22830 whole entry, looked up): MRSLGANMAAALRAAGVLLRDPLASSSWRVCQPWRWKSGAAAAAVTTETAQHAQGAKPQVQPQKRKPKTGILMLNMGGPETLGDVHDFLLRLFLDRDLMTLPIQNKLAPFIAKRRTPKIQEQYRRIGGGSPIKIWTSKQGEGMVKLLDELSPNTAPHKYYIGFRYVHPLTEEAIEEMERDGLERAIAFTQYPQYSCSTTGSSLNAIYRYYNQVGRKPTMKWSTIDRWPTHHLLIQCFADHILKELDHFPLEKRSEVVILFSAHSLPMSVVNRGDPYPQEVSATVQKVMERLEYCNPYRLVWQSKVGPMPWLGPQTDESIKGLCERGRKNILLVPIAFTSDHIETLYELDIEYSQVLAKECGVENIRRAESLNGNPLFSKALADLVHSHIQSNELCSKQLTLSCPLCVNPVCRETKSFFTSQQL
The depositor's hits bear a star; i = inactive; + = active, no number.

SMILES	FECH inh
Cc1ccc(C)c(CN2CCCN(CC(=O)Nc3ccc(C)c(F)c3)S2(=O)=O)c1	i
Cc1nc(CN2CCN(C(=O)c3cccc(NCc4cccs4)c3)CC2)no1	i
Cc1cc(C(F)(F)F)n2nc(C(=O)N3CCCC(c4ccn[nH]4)C3)cc2n1 (stereo not drawn)	i
Cc1[nH]c2ccc(C(=O)N3CCC4(CC3)CC(C(=O)O)N(C)C4)cc2c1C (stereo not drawn)	i
Cc1cccc2[nH]c(C3CCN(C(=O)CCn4cnnn4)CC3)nc12	i
COc1ccc(C(=O)Nc2ccccc2SCc2cc(=O)n3c(ncn3C(C)C)n2)cc1	i
Cc1cc(C)cc(C(=O)Nc2ccc(Nc3nc(C)cc(N(C)C)n3)cc2)c1	+
CCc1cc(Sc2ccc(NC(=O)Nc3ccc(Br)cc3)cc2)n2ncnc2n1	+
Cc1cc(N2CCCC2)nc(Nc2ccc(NC(=O)CC(C)(C)C)cc2)n1	i
O=c1cc(CN2CCCCC2)nc2nc(NCc3ccc(F)cc3)[nH]n12	i
C=CCn1cc(CNC(C)C2=CCCCC2)c(C)n1 (stereo not drawn)	i
COc1ccc(CCNC(=O)CN2c3ccc(C(C)C)cc3-c3ccccc3S2(=O)=O)cc1	i
Cc1cccnc1CC(C)Nc1nc(-c2cccnc2)nc2c1CCNC2 (stereo not drawn)	i
CCCN(CCC)CCNC(=O)c1cccn1-c1nnc(N2CCCCC2)s1	i
CCCNC(=O)C1CCC(Cn2c(=O)c3sccc3n(CC(=O)NC3CCCCC3)c2=O)CC1 (stereo not drawn)	i
COC(=O)c1c(NC(=O)c2c(F)cccc2F)sc2c1CCN(C(C)C)C2	i
CCc1ccc(NC(=O)NCCn2c(-c3ccncc3)nc3cccnc32)cc1	i
COc1cccc(NC(=O)Nc2c(C)nc3nc(C)[nH]n3c2=O)c1	i
O=C(Nc1ccc2nc(CCc3ccccc3)[nH]c2c1)C1CCN(S(=O)(=O)N2CCOCC2)CC1	i
CCn1nc(C)c(NC(=O)CN2CC(Oc3c(C)cccc3C)C2)c1C	i
CCCC(=O)Nc1nc2n(n1)C(c1ccc(Cl)cc1)C=C(c1ccc(C)cc1)N2 (stereo not drawn)	+
O=C1CC2(CCN(CCc3ccccc3)CC2)CN1	+
CCCn1ncc(CN2CCOC(c3ccc(Cl)c(Cl)c3)C2)c1C (stereo not drawn)	i
Cc1ccccc1NCc1cc(=O)n2[nH]c(NCc3ccc(F)cc3)nc2n1	+
O=C(NCCc1ccccc1)C1CCN(c2ccc(-c3cccs3)nn2)CC1	i
SMILES	FECH inh
CCN(C(=O)C1CCCN(c2ncnc3c2nc2n3CCCCC2)C1)c1ccccc1C (stereo not drawn)	i
CCCCOc1ccc(C(=O)Nc2cc(C)nn2-c2ncnc3c2cnn3-c2ccc(C)cc2C)cc1	i
COc1ccccc1NCc1cc(=O)n2[nH]c(NCc3ccccc3)nc2n1	i
CN(C)c1nc2ncnc(SCC(=O)Nc3ccccc3F)c2s1	i
COc1ccc(Cl)cc1S(=O)(=O)NCCn1c(-c2ccc(C)cc2)nc2cccnc21	+
Cc1ccc(CN2CCCN(Cc3ccc(F)cc3Cl)S2(=O)=O)cc1	i
COc1ccc(CNc2nc3nc(CNc4ccccc4OC)cc(=O)n3[nH]2)cc1	+
COc1cccc(NC(=O)N2CCN(CCn3c(C(F)(F)F)nc4cccnc43)CC2)c1	i
Cc1ccc(C)c(-c2[nH]ncc2CN(C)Cc2ncc[nH]2)c1	i
O=C(NC(c1ccccc1)c1ccccc1)c1nc[nH]c1C(=O)NCc1ccccn1	+
CC(C)c1ccc(S(=O)(=O)N2CCN(Cc3nc4cccnc4n3-c3cccc(F)c3)CC2)cc1	i
CSc1cccc(NC(=O)CN2CCCN(Cc3cccc(C)c3)S2(=O)=O)c1	i
Cc1cccc(NCc2nc3nc4c(c(=O)n3[nH]2)CCC4)c1C	+
Cc1c(Cl)cccc1NCc1nc2nc(C(C)C)cc(=O)n2[nH]1	+
Cc1ccccc1-c1nc2nc(CNc3ccccc3)cc(=O)n2[nH]1	+
CCCC(=O)N(Cc1nc2nc(C)cc(C)n2n1)c1cccc(Cl)c1	i
O=C1CC(=O)Nc2cc(S(=O)(=O)N3CCCCC3)ccc2N1	i
Cc1ccc(C)c(Nc2c(-c3ccc4c(c3)CCCC4)c(=O)c2=O)c1	+
CCOc1ccc(Nc2nc(N(CC)CC)nc3c2cnn3-c2ccccc2)cc1	i
CC(C)(C)c1ccc(-c2nc3nc(CNc4ccc(F)cc4)cc(=O)n3[nH]2)cc1	+
CCOc1ccc(C(=O)NCc2nc3cccnc3n2Cc2ccc(OC)cc2)cc1	i
CCc1c(C)nc2ncnn2c1Sc1ccccc1NC(=O)c1ccccc1C	i
COCC(c1ccccn1)N(C)Cc1cn[nH]c1-c1ccc(F)cc1 (stereo not drawn)	i
COc1cc(OC)c(NC(=O)CN2CCN(Cc3ccccc3F)S2(=O)=O)cc1Cl	i
Cc1nc(C(C)C)cc(N(C)CCc2ccncc2)n1	i
SMILES	FECH inh
CC1CCN(Cc2cc(=O)n3[nH]c(NCc4ccccc4)nc3n2)CC1	i
CCCC(=O)Nc1nc2n(n1)C(c1ccccc1Cl)C=C(c1ccc(Cl)cc1)N2 (stereo not drawn)	+
CCc1c(C)nc2ncnn2c1Sc1ccc(NC(=O)c2ccccc2)cc1	i
O=c1c2c(nc3nc(CNc4cccc(C(F)(F)F)c4)[nH]n13)CCC2	+
O=c1cc(CNc2ccccc2F)nc2nc(NCc3ccc(F)cc3)[nH]n12	i
CCOc1c(Nc2ccc(Cl)cc2)c(=O)c1=O	i
CCOc1ccc(Nc2nc(N3CCOCC3)nc3c2cnn3-c2ccccc2)cc1	i
COc1cccc(NC(=O)CN2CCN(Cc3ccc(F)cc3)S2(=O)=O)c1	i
CCc1ccc2c(c1)-c1ccccc1S(=O)(=O)N2CC(=O)NCCN1CCOCC1	i
Cc1ccc(O)c(C(=O)NC2CC(=O)N(Cc3ccccc3C(F)(F)F)C2)c1 (stereo not drawn)	i
Cc1ccc(CN2CCCN(CC(=O)Nc3ccc(F)cc3)S2(=O)=O)cc1	i
Cc1nc(-c2cccc(NC(=O)Nc3ccc(S(N)(=O)=O)cc3)c2)no1	i
COCCn1c(CNC(=O)c2ccc(OC)cc2OC)nc2cccnc21	i
CCOc1ccc(Nc2nc(NCCCOC)nc3c2cnn3-c2ccccc2)cc1	i
CC(C)NC(=O)CSc1nc(-c2ccc3c(c2)OCO3)nc2cc(=O)[nH]n12	i
O=C(NCc1cnn2cccnc12)c1cc(COc2c(F)cccc2F)on1	i
Cc1ccc(C2=CC(c3ccc(Cl)cc3)n3nc(NC(=O)c4cccc(C)c4)nc3N2)cc1 (stereo not drawn)	i
CCOc1ccc(S(=O)(=O)NCCn2c(-c3ccc(F)cc3)nc3cccnc32)cc1	i
O=c1c2c(nc3nc(CNc4ccccc4Cl)[nH]n13)CCC2	i
CC(C)C1CN(C(=O)c2cc(=O)[nH][nH]2)CCC(=O)N1Cc1ccc(F)cc1 (stereo not drawn)	i
O=C(NCCCO)C(=O)NCc1n[nH]c(=O)c2ccccc12	i

From PubChem BioAssay
